Laboratory results reported in the supplement of paper PMC6555819.

How the values were obtained:
Experiment in all cases: PBM binding z-score (relative to random genomic background probes); higher = stronger binding; sequences stand for … in GC…GCGATTGACAGCGTAGAATGAAGG
[1] = tested on: RARb homodimer (NR concentration 270 nM)
Method in brief: (§1)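 The probes on custom Agilent 4×180K protein-binding microarrays were double-stranded, with 34-nt variable regions bearing direct-repeat seeds, single-nucleotide variants, half-site ablations and random human genomic background sequences. Incubation lasted 1 h with ligand-free nuclear receptor dimers in PBS pH 7.4, 2% milk, 0.02% Triton X-100, 1 mM DTT, 0.2 mg/mL BSA and 0.4 mg/ml salmon testes DNA. Antibodies against each partner (one per run) detected bound dimers, and fluorescence scans were regression-normalized. Binding z-scores take the random background probes as reference.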

[2] = tested on: RARg:RXRa (NR concentration 270 nM, RXRa partner concentration 90 nM)
Method in brief: as §1

[3] = tested on: RARg homodimer (NR concentration 270 nM)
Method in brief: as §1

[4] = tested on: RXRa DBDmut IVT, anti-RXR (DBD mutation: RXRa K156A/R161A, NR concentration 90 nM)
Method in brief: as §1

[5] = tested on: RXRa homodimer (NR concentration 180 nM)
Method in brief: as §1

[6] = tested on: THRa:RXRa (NR concentration 90 nM, RXRa partner concentration 90 nM)
Method in brief: as §1

[7] = tested on: THRa homodimer (NR concentration 90 nM)
Method in brief: as §1

[8] = tested on: VDR:RXRa (NR concentration 270 nM, RXRa partner concentration 90 nM)
Method in brief: as §1

[9] = tested on: VDR homodimer (NR concentration 270 nM)
Method in brief: as §1

| Sequence | PBM binding z-score [1] | PBM binding z-score [2] | PBM binding z-score [3] | PBM binding z-score [4] | PBM binding z-score [5] | PBM binding z-score [6] | PBM binding z-score [7] | PBM binding z-score [8] | PBM binding z-score [9] |
| --- | --- | --- | --- | --- | --- | --- | --- | --- | --- |
| TCTGCTAGGTCAGTTGGCCAGCTAACGAGCTGCC | 2.15 | 2.56 | 3.53 | 0.428 | 0.616 | 1.27 | -0.473 | -0.113 | -0.804 |
| CCTACTGGGCTACGAAAGGTCATTGATTCAGTGA | 4.59 | 4.54 | 4.54 | 0.401 | 5.27 | 3.44 | 0.738 | 3.71 | 2.02 |
| TGAATGAGGTTACAGATCAGGGAACGTGGCGTCG | 0.793 | 1.89 | 1.4 | 0.394 | 2.29 | 2.67 | 0.836 | 0.932 | 0.364 |
| CCAGACTGGTGAAAGGTAACTCAGTCTGGTACGC | 0.104 | 0.0585 | -0.236 | -0.492 | 0.524 | 0.18 | -0.494 | -0.0185 | -0.181 |
| CCTCGGAGGACAGAATGTCAGAGCTGTCCGCTTT | -0.0927 | -0.321 | 0.175 | -0.282 | -0.66 | -0.251 | -0.615 | -0.778 | -0.654 |
| ACTATTAGTTGAATTAGGGCAACCGATACGACGC | 0.778 | 0.551 | 0.997 | 0.675 | 0.283 | 1.54 | 0.513 | 0.274 | 0.497 |
| AATACAGGGTCACTAGCCCAGAGTAGGTACGAAT | 2.95 | 4.82 | 4.62 | 2.61 | 5.17 | 3.22 | 1.13 | 4 | 2.21 |
| TTACCAAGGTGAAAGTTCGTTGATGCACGCCTTG | 1.67 | 2.35 | 1.2 | 1.14 | 2.86 | 2.41 | 0.508 | 2.12 | 2.05 |
| CGTCGAAGGTCAGAGAGGTCAGTGAATGCCGAGT | 5.14 | 6.51 | 7.29 | 2.6 | 5.68 | 3.85 | 1.32 | 7.5 | 5.14 |
| ACAGACAGGTGAGTGAAGGTAACTGAGCTGGACG | 0.0356 | 0.592 | 0.479 | -0.622 | 0.511 | 1.75 | -0.353 | -0.202 | -0.218 |
| ATCTCTAGGTAACCAATTTCAGTGAATGCCGAAC | 0.515 | 0.324 | 0.586 | 0.556 | 0.198 | 0.887 | 0.984 | 0.336 | 0.312 |
| CCGACTGGGGCAAGGTTTCCATAACGCACAGCCA | 0.28 | 0.112 | 0.326 | -0.561 | -0.0639 | -0.0993 | -0.3 | -0.502 | -0.47 |
| CAAACTACGTCAAGGTCAAAGTCGGTTTGTGCCA | 4.2 | 4.46 | 4.3 | 2.66 | 4.77 | 3.96 | 3.63 | 4.45 | 4.35 |
| GTACCAAGGTGAACAGGTCGTTGATGAGTAGGCG | 1.76 | 1.95 | 1.02 | -0.221 | 1.67 | 2.22 | 0.534 | 1.15 | 0.0817 |
| GCTATGAGTTGAAAGGGCAACCGAATGATTCTCG | 2.14 | 2.06 | 1.7 | 1.93 | 2.78 | 1.17 | -0.184 | 1.2 | 0.754 |
| CAAACTAGGTCGAGGTCAAAGTCGGTTTGTGCCA | 4.43 | 5.24 | 4.79 | 2.93 | 5.63 | 4.31 | 3.49 | 5.52 | 5.19 |
| TCGAGTATGTTAGTCGGGGCATTCAGCCAACATA | -0.183 | -0.172 | -0.574 | 0.723 | -0.06 | 0.102 | -0.431 | 0.158 | 0.226 |
| TCATATCGGTAATACAGGTGAAAGTCGGCATCTA | 0.531 | 0.354 | 0.441 | 1.09 | 0.783 | 0.59 | 0.42 | 0.66 | 0.435 |
| TCTAGCGGGCCAGAGGGTCACTCAAGAGGTACGG | 2.86 | 2.61 | 1.98 | 0.0957 | 2.37 | 1.51 | -0.522 | 1.29 | 0.587 |
| TCTTGTAGATCAGCAGGTTAAGACAGCTGGCCAA | 0.0345 | 0.0307 | -0.276 | 0.415 | 0.431 | 0.272 | -0.416 | 0.176 | -0.184 |
| GGATCGAGGGCATTCGAGTTGATAGCATGGCGAT | 0.818 | 1.07 | 1.25 | 3.06 | 0.598 | 3.39 | -0.117 | 3.52 | 3.49 |
| TTACCAAGGTGAGCTGAGGTCGGTGATCCAACTC | 1.46 | 0.608 | 0.586 | -0.659 | 0.505 | 4.31 | 1.25 | 1.26 | 0.0612 |
| TCTTGTAGATCAGCAGGTCAAGAAAGCTGGCCAA | 2.13 | 2.22 | 1.55 | 0.289 | 2.05 | 1.89 | 0.0646 | 1.17 | 0.194 |
| GAAACGAGGGCAAAGTTGATAGCATCTGTCGACG | 1.33 | 2.11 | 1.58 | 2.66 | 2.3 | 1.57 | -0.284 | 1.69 | 1.13 |

| Sequence | PBM binding z-score [1] | PBM binding z-score [2] | PBM binding z-score [3] | PBM binding z-score [4] | PBM binding z-score [5] | PBM binding z-score [6] | PBM binding z-score [7] | PBM binding z-score [8] | PBM binding z-score [9] |
| --- | --- | --- | --- | --- | --- | --- | --- | --- | --- |
| GCATATAGGTAATACAAGGTGCAAGTCCGATTGT | -0.0695 | 0.291 | 0.14 | 0.314 | 0.27 | 1.52 | -0.516 | 0.355 | 0.533 |
| AGAACGAGGGCAATGAGTTGATAGCTCGGGTGGC | 0.713 | 0.827 | 1.26 | 1.77 | 0.484 | 0.779 | -0.312 | 4.8 | 2.69 |
| CATACAGGGTCAGCTAGGCCGGAGTAGGGACGGC | 3 | 4.28 | 4.35 | 1.18 | 3.93 | 2.78 | 0.818 | 3.08 | 0.84 |
| GCTGCTAGGTCAGGTTGGTCAGCTACCGGGTACG | 2.79 | 2.17 | 3.73 | 0.371 | 0.808 | 1.76 | 0.717 | 0.397 | 0.476 |
| GCAACGAGGGCATTCGAGTTGATAGCATGGCGAT | 0.663 | 0.926 | 1.45 | 3.01 | 0.65 | 3.31 | -0.513 | 3.57 | 3.27 |
| CCTTACGGGCCACTGACAGGTTATAGCATTTGGA | 0.8 | 0.731 | 0.737 | -0.085 | 0.326 | 0.0187 | -0.159 | -0.202 | -0.034 |
| GTACCAAGGAGAATAGGTCGTTGATGAGTAGGCG | 0.0836 | 0.268 | 0.222 | -0.343 | 0.654 | -0.111 | -0.986 | 0.0366 | -0.123 |
| ATATGTAGGTTAAGGTTCATTCAGGTTGGTTCGC | 2.18 | 2.48 | 1.47 | 3.2 | 3.38 | 2.49 | 1.4 | 5.06 | 6.72 |
| TCATCTAGGTAAACAGGTGAAAGTCCGTAAGTTA | 0.582 | 0.394 | 0.147 | 1.26 | 0.645 | 0.888 | 0.459 | 0.914 | 0.0533 |
| GGAACGCGGGCATTCGAGTTGATAGCATGGCGAT | -0.894 | -0.144 | -0.0858 | 0.211 | -0.381 | 0.468 | -1.25 | -0.234 | 0.00818 |
| TCATATAGGTAACGGTGAAAGTCGAACGATATGA | -0.17 | 0.474 | 0.423 | 0.399 | 0.79 | -0.0623 | -0.6 | 0.164 | -0.165 |
| CCTTACGGGTCACTGACAGGTTATAGCATTTGGA | 3.39 | 6.19 | 4.95 | 1.95 | 5.59 | 2.98 | 0.283 | 3.8 | 1.03 |
| ACTAGCCGGCCAAGTTTGGGTCACTCAAACAAAG | 2.27 | 1.35 | 1.48 | -0.475 | 0.851 | 2.15 | 1.23 | 0.6 | 0.121 |
| CTACCAAGGTGAACAAGGTCGTTGACTACTATTC | 2.28 | 2.17 | 1.67 | 1.6 | 2.34 | 3.49 | 2 | 6.23 | 2.59 |
| TCTAGTTGGTCACGGAGGTCACACATGACGGGTA | 4.7 | 4.74 | 4.94 | 1.1 | 4.96 | 3.73 | 2.5 | 5.83 | 3.54 |
| ATATGTAGGTTACATCCGGGTCATTTAGGCTATG | 2.76 | 3.59 | 1.81 | 1.21 | 3 | 3.7 | 2.55 | 3.9 | 2.98 |
| CAAACTAGGCCAAGAGGTCAAAGTCCGCTTCCCG | 4.79 | 5.84 | 5.21 | 2.07 | 6.52 | 3.75 | 1.81 | 4.94 | 3.94 |
| GGAACGAGGGCATTCGAGTAGATAGCATGGCGAT | 0.0849 | 0.96 | 1.23 | 3.24 | 0.859 | 1.41 | -0.662 | 0.958 | 1.51 |
| TTACCACGGTGAAGGTCGTTGATCCCTCTGTAGA | 1.29 | 0.459 | 0.382 | -0.000966 | 1.37 | 0.834 | 0.375 | 0.957 | 0.451 |
| CGCACTAGGTCAGAACAGGACAGTGAAGGATGAT | 2.18 | 2.44 | 3.31 | 0.675 | 1.34 | 3.71 | 0.508 | 0.776 | -0.275 |
| CTCGAAACGTCGGTTGAGGTGAGTATACGGATAA | -0.165 | 0.0462 | 0.0959 | -0.0246 | -0.0266 | 2.55 | 1.2 | -0.213 | -0.242 |
| GGAACGAGGGCGAAGTTGATAGCATCTGTCGACG | -0.341 | 0.0412 | 0.2 | 1.17 | 0.297 | -0.192 | -0.526 | -0.285 | 0.152 |
| TCTGCTAGGTCCGTTGGTCAGCTAACGAGCTGCC | -0.396 | -0.454 | -0.542 | 0.392 | -0.5 | -0.748 | -1.13 | -0.499 | -0.592 |
| ATATGTAGGTTACATTCGGGTCATTCAGGCTATG | 2.86 | 3.72 | 2.05 | 1.74 | 3.03 | 3.99 | 3.23 | 4.24 | 3.31 |
